Test results from PubChem BioAssay (NCI).
This is part of a sample that, as a whole, favours compounds with a hit. Of some 83,000 tested, about 20% had one in any assay.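 Results are percent growth after 48 hours of single-concentration exposure. 100 means growth as in untreated cells, lower positive values show inhibition; negative values down to -100 show cell death.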 Activity calls are given as the source filed them. How the source made its calls: active means growth percent below 10; inactive means the rest.

Legend:
Assay in all cases: NCI-60 one-dose screen, 48 h (100 = growth as untreated, 0 = no growth, -100 = all killed)
Conditions in all cases: 10 µM unless noted
SR leukemia = test system: SR leukemia
RPMI-8226 leukemia = test system: RPMI-8226 leukemia
OVCAR-8 ovarian = test system: OVCAR-8 ovarian
OVCAR-5 ovarian = test system: OVCAR-5 ovarian
OVCAR-4 ovarian = test system: OVCAR-4 ovarian
SK-OV-3 ovarian = test system: SK-OV-3 ovarian
IGROV1 ovarian = test system: IGROV1 ovarian
OVCAR-3 ovarian = test system: OVCAR-3 ovarian
HS 578T breast = test system: HS 578T breast
NCI/ADR-RES ovarian = test system: NCI/ADR-RES ovarian
T-47D breast = test system: T-47D breast
BT-549 breast = test system: BT-549 breast
MDA-MB-435 melanoma = test system: MDA-MB-435 melanoma
SW-620 colon = test system: SW-620 colon
MCF7 breast = test system: MCF7 breast
HCT-116 colon = test system: HCT-116 colon
HCC-2998 colon = test system: HCC-2998 colon
KM12 colon = test system: KM12 colon

Measured: growth

O=C(/C=C/c1ccco1)Nc1ncc(Cc2ccc(F)cc2)s1
active: OVCAR-3 ovarian -8.58% | NCI/ADR-RES ovarian 0.377% | MDA-MB-435 melanoma -17.6% | HCC-2998 colon 7.46%
inactive: SR leukemia 16.1% | RPMI-8226 leukemia 32.4% | OVCAR-8 ovarian 22.2% | OVCAR-5 ovarian 32.5% | OVCAR-4 ovarian 63.9% | SK-OV-3 ovarian 39.3% | IGROV1 ovarian 27.2% | HS 578T breast 11.3% | T-47D breast 49.3% | BT-549 breast 24.2% | SW-620 colon 25.4% | MCF7 breast 15.8% | HCT-116 colon 19.5% | KM12 colon 16.1%

CNC1=C(Br)C(=O)c2c(C(=O)OC)c(C)nc(C)c2C1=O
inactive: SR leukemia 86.5% | RPMI-8226 leukemia 75.8% | OVCAR-8 ovarian 38.7% | OVCAR-5 ovarian 97.3% | OVCAR-4 ovarian 35.4% | SK-OV-3 ovarian 116% | IGROV1 ovarian 67.6% | HS 578T breast 72.4% | NCI/ADR-RES ovarian 74.7% | T-47D breast 62.8% | BT-549 breast 104% | SW-620 colon 48.2% | MCF7 breast 45.2% | HCT-116 colon 25.3% | HCC-2998 colon 69.6% | KM12 colon 62.4%
active: OVCAR-3 ovarian 1.75% | MDA-MB-435 melanoma -66.8%

CN(C)c1ccc(Cc2cc(-c3ccccc3)nn(C/C(=N/O)c3ccccc3)c2=O)cc1
inactive: SR leukemia 46.3% | RPMI-8226 leukemia 28.2% | OVCAR-8 ovarian 57.2% | OVCAR-5 ovarian 89.7% | OVCAR-4 ovarian 55.1% | SK-OV-3 ovarian 94.6% | IGROV1 ovarian 68.5% | OVCAR-3 ovarian 56.2% | HS 578T breast 83.1% | NCI/ADR-RES ovarian 44.1% | T-47D breast 11.8% | BT-549 breast 61.2% | MDA-MB-435 melanoma 38% | SW-620 colon 62.1% | MCF7 breast 29.1% | HCT-116 colon 46% | HCC-2998 colon 81.2% | KM12 colon 31.8%

O=C1c2cccnc2C(=O)c2c1c(C(=O)OCCCN1CCOCC1)c1ccccn21
inactive: HS 578T breast 26.9% | KM12 colon 15.7%
active: SR leukemia -2.21% | RPMI-8226 leukemia -17.2% | OVCAR-8 ovarian -46.2% | OVCAR-5 ovarian -11.2% | OVCAR-4 ovarian -19.1% | SK-OV-3 ovarian -11.6% | IGROV1 ovarian -3.82% | OVCAR-3 ovarian 2.32% | NCI/ADR-RES ovarian -13.7% | T-47D breast 4.62% | BT-549 breast -38.7% | MDA-MB-435 melanoma -32.4% | SW-620 colon -39.3% | MCF7 breast -38.7% | HCT-116 colon -49.6% | HCC-2998 colon 7.61%

O=C(NC1CCCCCC1)c1ccc2c(=O)n3c(nc2c1)CCCCC3
inactive: SR leukemia 116% | RPMI-8226 leukemia 87% | OVCAR-8 ovarian 101% | OVCAR-5 ovarian 111% | OVCAR-4 ovarian 76.2% | SK-OV-3 ovarian 108% | IGROV1 ovarian 94.2% | OVCAR-3 ovarian 110% | HS 578T breast 83% | NCI/ADR-RES ovarian 91.3% | T-47D breast 100% | BT-549 breast 100% | MDA-MB-435 melanoma 112% | SW-620 colon 101% | MCF7 breast 100% | HCT-116 colon 104% | HCC-2998 colon 121% | KM12 colon 115%

CC(C)(C)[C@H](OCc1cn([C@H]2C[C@@H](O)[C@@H](CO)O2)c(=O)[nH]c1=O)c1ccc(C#Cc2ccccc2)cc1[N+](=O)[O-]
active: MCF7 breast 3.01%
inactive: SR leukemia 35.7% | RPMI-8226 leukemia 36.8% | OVCAR-8 ovarian 87% | OVCAR-5 ovarian 97.6% | OVCAR-4 ovarian 85% | SK-OV-3 ovarian 93.5% | IGROV1 ovarian 88% | OVCAR-3 ovarian 87.7% | HS 578T breast 77.9% | NCI/ADR-RES ovarian 87.5% | T-47D breast 53.6% | BT-549 breast 27.6% | MDA-MB-435 melanoma 92.6% | SW-620 colon 101% | HCT-116 colon 32.3% | HCC-2998 colon 87.1% | KM12 colon 84.9%

COc1cc(C(=O)n2nc(NCCCc3ccccc3)c3cc(N)ccc32)cc(OC)c1OC
inactive: SR leukemia 52.3% | RPMI-8226 leukemia 69.5% | OVCAR-8 ovarian 82.8% | OVCAR-5 ovarian 93.3% | OVCAR-4 ovarian 105% | SK-OV-3 ovarian 104% | IGROV1 ovarian 110% | OVCAR-3 ovarian 101% | HS 578T breast 111% | NCI/ADR-RES ovarian 68.4% | T-47D breast 66% | BT-549 breast 97.1% | MDA-MB-435 melanoma 99% | SW-620 colon 112% | MCF7 breast 89.3% | HCT-116 colon 90.1% | HCC-2998 colon 105% | KM12 colon 88.5%

Cc1cc2c(C(C)C)c(O)c(O)c(/C=N/O)c2c(O)c1-c1c(C)cc2c(C(C)C)c(O)c(O)c(/C=N/O)c2c1O
active: SR leukemia 4.52% | OVCAR-8 ovarian 8.35%
inactive: RPMI-8226 leukemia 15% | OVCAR-5 ovarian 48.3% | OVCAR-4 ovarian 28.7% | SK-OV-3 ovarian 18.2% | IGROV1 ovarian 38.5% | OVCAR-3 ovarian 25.6% | HS 578T breast 41.9% | NCI/ADR-RES ovarian 44% | T-47D breast 10.2% | BT-549 breast 23.8% | MDA-MB-435 melanoma 37.4% | SW-620 colon 23.2% | MCF7 breast 15.3% | HCT-116 colon 18% | HCC-2998 colon 16.1% | KM12 colon 26%

O=C(Nc1ncc(Cc2ccccc2Cl)s1)c1ccc2c(c1)OCCO2
inactive: RPMI-8226 leukemia 19.3% | OVCAR-8 ovarian 24.2% | OVCAR-5 ovarian 33.2% | OVCAR-4 ovarian 43.5% | SK-OV-3 ovarian 32.5% | IGROV1 ovarian 28.4% | HS 578T breast 19.8% | NCI/ADR-RES ovarian 14.5% | T-47D breast 33.9% | BT-549 breast 18.7% | SW-620 colon 31.9% | MCF7 breast 12.4% | HCC-2998 colon 19.6%
active: SR leukemia 5.14% | OVCAR-3 ovarian -14.4% | MDA-MB-435 melanoma -19.5% | HCT-116 colon 7.38% | KM12 colon 6.53%

Cc1ccc(-c2nc(C#N)c(S(=O)(=O)n3nc(C)cc3N)o2)cc1
inactive: RPMI-8226 leukemia 46.5% | OVCAR-8 ovarian 87.2% | OVCAR-5 ovarian 99.8% | OVCAR-4 ovarian 111% | SK-OV-3 ovarian 108% | IGROV1 ovarian 80.8% | OVCAR-3 ovarian 54.3% | HS 578T breast 103% | NCI/ADR-RES ovarian 98.5% | T-47D breast 55.2% | BT-549 breast 80.4% | MDA-MB-435 melanoma 96.2% | SW-620 colon 15% | MCF7 breast 88.2% | HCT-116 colon 65.5% | HCC-2998 colon 110% | KM12 colon 92.8%
active: SR leukemia -25.8%

COC(=O)c1nc(-c2ccccc2)oc1S(=O)(=O)N1CCN(c2ccc(OC)cc2)CC1
inactive: RPMI-8226 leukemia 37.3% | OVCAR-8 ovarian 83.8% | OVCAR-5 ovarian 88.7% | OVCAR-4 ovarian 88.7% | SK-OV-3 ovarian 104% | IGROV1 ovarian 71.7% | OVCAR-3 ovarian 45.4% | HS 578T breast 89.2% | NCI/ADR-RES ovarian 104% | T-47D breast 59% | BT-549 breast 76.6% | MDA-MB-435 melanoma 77.2% | SW-620 colon 41.4% | MCF7 breast 45.4% | HCT-116 colon 60.9% | HCC-2998 colon 104% | KM12 colon 86.2%
active: SR leukemia -1.38%

COc1ccc(CNc2ccc3nc(CCC4CCCCC4)[nH]c3c2)cc1
inactive: SR leukemia 46.8% | RPMI-8226 leukemia 40.2% | OVCAR-8 ovarian 73.6% | OVCAR-5 ovarian 83.4% | OVCAR-4 ovarian 40.1% | SK-OV-3 ovarian 82% | IGROV1 ovarian 61% | OVCAR-3 ovarian 75.4% | HS 578T breast 79.7% | NCI/ADR-RES ovarian 70.3% | T-47D breast 41% | BT-549 breast 96.7% | MDA-MB-435 melanoma 80.9% | SW-620 colon 75% | MCF7 breast 68.4% | HCT-116 colon 50.7% | HCC-2998 colon 30.8% | KM12 colon 79.8%

COC1CC(O)C2=C(CC3C(/C(C)=C\CC=C(C)C)CCC3(C)O2)C1=O (stereo not drawn)
inactive: SR leukemia 86.4% | RPMI-8226 leukemia 93.6% | OVCAR-8 ovarian 99.9% | OVCAR-5 ovarian 114% | OVCAR-4 ovarian 113% | SK-OV-3 ovarian 107% | IGROV1 ovarian 110% | OVCAR-3 ovarian 109% | HS 578T breast 98.6% | NCI/ADR-RES ovarian 103% | T-47D breast 94.9% | BT-549 breast 107% | MDA-MB-435 melanoma 109% | SW-620 colon 104% | MCF7 breast 99.4% | HCT-116 colon 98.9% | HCC-2998 colon 105% | KM12 colon 107%

COc1ccc(/C=C\c2cc(OC)c(OC)c(OC)c2)cc1OCC(=O)Nc1nc2ccccc2s1
inactive: RPMI-8226 leukemia 22.5% | OVCAR-8 ovarian 19% | OVCAR-5 ovarian 65% | OVCAR-4 ovarian 49.2% | SK-OV-3 ovarian 30.4% | HS 578T breast 11.3% | NCI/ADR-RES ovarian 12.7% | T-47D breast 18.5% | BT-549 breast 38.7% | SW-620 colon 30% | HCC-2998 colon 35.6%
active: SR leukemia 9.4% | IGROV1 ovarian 3.36% | OVCAR-3 ovarian 0.388% | MDA-MB-435 melanoma -2.64% | MCF7 breast 9.7% | HCT-116 colon 5.14% | KM12 colon 5.76%

CCCC[N+]1(C)CCN=C1Cc1ccccc1 (stereo not drawn)
inactive: SR leukemia 94.4% | RPMI-8226 leukemia 75.7% | OVCAR-8 ovarian 97.2% | OVCAR-5 ovarian 103% | OVCAR-4 ovarian 109% | SK-OV-3 ovarian 109% | IGROV1 ovarian 106% | OVCAR-3 ovarian 103% | HS 578T breast 97.7% | NCI/ADR-RES ovarian 107% | T-47D breast 101% | BT-549 breast 123% | MDA-MB-435 melanoma 104% | SW-620 colon 98.4% | MCF7 breast 100% | HCT-116 colon 101% | HCC-2998 colon 93.7% | KM12 colon 118%

CO[C@]12C=C/C(=C(/C(=O)OCc3cccnc3)C(=O)CCCCCCCC[C@]3(OC)C=C/C(=C(/C(=O)OCc4cccnc4)C(=O)CCCCCCCC1)O3)O2
inactive: HS 578T breast 30.6%
active: SR leukemia -20.7% | RPMI-8226 leukemia -30.4% | OVCAR-8 ovarian 7.77% | OVCAR-5 ovarian -52.1% | OVCAR-4 ovarian -65.6% | SK-OV-3 ovarian -0.89% | IGROV1 ovarian -66.7% | OVCAR-3 ovarian -95.5% | NCI/ADR-RES ovarian -23.9% | T-47D breast -17.2% | BT-549 breast -67.8% | MDA-MB-435 melanoma -42.4% | SW-620 colon -33.3% | MCF7 breast -56.3% | HCT-116 colon -86% | HCC-2998 colon -90.6% | KM12 colon -86.5%
